About 83,000 compounds went through this panel and 20% of them were active in at least one assay; those are over-represented in the sample as a whole.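 Assay: single dose, 48 h. Readout: percent growth (0 = no net growth; negative = cell death). Active: <10.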 Unmarked numbers belong to inactive results. Calls of active or inactive are those of the source.
Tests used:
Test in all cases: NCI-60 one-dose screen, 48 h (100 = growth as untreated, 0 = no growth, -100 = all killed)
Conditions in all cases: 10 µM unless noted
[1] = tested on: SR leukemia
[2] = tested on: RPMI-8226 leukemia
[3] = tested on: OVCAR-8 ovarian
[4] = tested on: OVCAR-5 ovarian
[5] = tested on: OVCAR-4 ovarian
[6] = tested on: SK-OV-3 ovarian
[7] = tested on: IGROV1 ovarian
[8] = tested on: OVCAR-3 ovarian
[9] = tested on: HS 578T breast
[10] = tested on: NCI/ADR-RES ovarian
[11] = tested on: T-47D breast
[12] = tested on: BT-549 breast
[13] = tested on: MDA-MB-435 melanoma
[14] = tested on: SW-620 colon
[15] = tested on: MCF7 breast
[16] = tested on: HCT-116 colon
[17] = tested on: HCC-2998 colon
[18] = tested on: KM12 colon

C[C@@H]1C(=O)N(C[C@H](Cc2ccccc2)N(Cc2ccccc2)Cc2ccccc2)[C@]1(Cc1ccccc1)C(=O)OC(C)(C)C
growth [1]: 56.2% | growth [2]: 36.8% | growth [3]: 66.7% | growth [4]: 109% | growth [5]: 28.8% | growth [6]: 73.1% | growth [7]: 77.5% | growth [8]: 54.5% | growth [9]: 73% | growth [10]: 69% | growth [11]: 47.4% | growth [12]: 85.7% | growth [13]: 76.5% | growth [14]: 63.7% | growth [15]: 50.6% | growth [16]: 40.6% | growth [17]: 84.5% | growth [18]: 62.4%

O[C@H]1CO[C@H]2[C@@H]1OC[C@@H]2Oc1ccc(Nc2nc(Nc3ccc(F)c(Cl)c3)ncc2F)cc1Cl
growth [1]: 110% | growth [2]: 116% | growth [3]: 111% | growth [4]: 105% | growth [5]: 96.9% | growth [6]: 110% | growth [7]: 102% | growth [8]: 103% | growth [9]: 98.7% | growth [10]: 97.6% | growth [11]: 110% | growth [12]: 105% | growth [13]: 93.1% | growth [14]: 98.2% | growth [15]: 88.3% | growth [16]: 105% | growth [17]: 101% | growth [18]: 108%

Clc1ccc(-c2cn(-c3ccccc3)c(-c3ccccc3)n2)cc1
growth [1]: -19.6% (active) | growth [2]: -54.6% (active) | growth [3]: 90.7% | growth [4]: 90% | growth [5]: 88.1% | growth [6]: 102% | growth [7]: 48% | growth [8]: 80% | growth [9]: 102% | growth [10]: 93.4% | growth [11]: 56.7% | growth [12]: 62.9% | growth [13]: 87.7% | growth [14]: 66.7% | growth [15]: 9.74% (active) | growth [16]: 27.2% | growth [17]: 97.6% | growth [18]: 53.6%

COc1cc(NC(=O)c2cc(O)c(CC=C(C)C)c(O)c2)cc2c1O[C@]1(C)CC[C@@H](O)C(C)(C)[C@H]1C2
growth [1]: 14.1% | growth [2]: -29.3% (active) | growth [3]: 54% | growth [4]: 61.8% | growth [5]: 51.5% | growth [6]: 21.5% | growth [7]: 52.5% | growth [8]: 31.6% | growth [9]: 13.1% | growth [10]: 96.4% | growth [11]: 7.15% (active) | growth [12]: 8.48% (active) | growth [13]: 24.2% | growth [14]: 14.7% | growth [15]: 10.5% | growth [16]: 23.8% | growth [17]: 48.7% | growth [18]: 31.1%

CCOC(=O)c1ccc(NC(=O)CCCN(CC)CC)cc1
growth [1]: 92.8% | growth [2]: 97.8% | growth [3]: 102% | growth [4]: 106% | growth [5]: 111% | growth [6]: 109% | growth [7]: 107% | growth [8]: 105% | growth [9]: 119% | growth [10]: 99% | growth [11]: 92.6% | growth [12]: 83.1% | growth [13]: 108% | growth [14]: 110% | growth [15]: 96% | growth [16]: 87.3% | growth [17]: 102% | growth [18]: 104%

COc1ccc(-c2c(N)n[nH]c2-c2ccccc2O)cc1OC
growth [1]: 53.9% | growth [2]: 52.8% | growth [3]: 68.3% | growth [4]: 92.2% | growth [5]: 94.7% | growth [6]: 84.1% | growth [7]: 94.6% | growth [8]: 108% | growth [9]: 91.7% | growth [10]: 98.2% | growth [11]: 70% | growth [12]: -4.52% (active) | growth [13]: 93.4% | growth [14]: 110% | growth [15]: 96.5% | growth [16]: 94.9% | growth [17]: 107% | growth [18]: 107%

CCCCCCNC(=O)c1cc(NCc2cc(O)ccc2O)ccc1O
growth [1]: 7.38% (active) | growth [2]: -12.3% (active) | growth [3]: 30.9% | growth [4]: 77.5% | growth [5]: 66.5% | growth [6]: 74.5% | growth [7]: 70.7% | growth [8]: 27.4% | growth [9]: 70.5% | growth [10]: 59.2% | growth [11]: 21.3% | growth [12]: 22.4% | growth [13]: 71.5% | growth [14]: 76.8% | growth [15]: 54.9% | growth [16]: 75% | growth [17]: 105% | growth [18]: 69.1%

C=CC(=O)N[C@@H](Cc1ccc(-c2cc(Cl)cc(Cl)c2)cc1)[C@@H](O)[C@H](O)C(=O)O
growth [1]: 92.8% | growth [2]: 105% | growth [3]: 85.9% | growth [4]: 86.8% | growth [5]: 99.9% | growth [6]: 91.6% | growth [7]: 105% | growth [8]: 114% | growth [9]: 92.9% | growth [10]: 95.6% | growth [11]: 96.1% | growth [12]: 91.9% | growth [13]: 102% | growth [14]: 101% | growth [15]: 93.5% | growth [16]: 91.5% | growth [17]: 87.3% | growth [18]: 102%

O=C1c2ccccc2C2(c3ccc(O)cc3)c3ccccc3Oc3cccc1c32 (stereo not given)
growth [1]: 9.2% (active) | growth [2]: 17.8% | growth [3]: 66.8% | growth [4]: 30.7% | growth [5]: 86.9% | growth [6]: 25.7% | growth [7]: 59.9% | growth [8]: 11.2% | growth [9]: 25.8% | growth [10]: 11.1% | growth [11]: 21.8% | growth [12]: 55.1% | growth [13]: -3.86% (active) | growth [14]: 22.7% | growth [15]: 23.1% | growth [16]: 14.1% | growth [17]: 34.6% | growth [18]: 15%

Clc1ccc2[nH]c3c(NCCCN4CCOCC4)ncnc3c2c1
growth [1]: -24.2% (active) | growth [2]: 52.6% | growth [3]: 66.5% | growth [4]: 90.8% | growth [5]: 77.5% | growth [6]: 81.5% | growth [7]: 63.1% | growth [8]: 85.3% | growth [9]: 102% | growth [10]: 65.9% | growth [11]: 72.2% | growth [12]: 77.9% | growth [13]: 92.8% | growth [14]: 57.2% | growth [15]: 74.6% | growth [16]: 36.3% | growth [17]: 87.4% | growth [18]: 86.5%

COc1cc(C2CC(=O)Nc3n[nH]c(-c4ccccc4)c32)cc(OC)c1OC (stereo not given)
growth [1]: 31.8% | growth [2]: 90.6% | growth [3]: 80.1% | growth [4]: 91.3% | growth [5]: 88.4% | growth [6]: 85.5% | growth [7]: 71.4% | growth [8]: 36% | growth [9]: 74.8% | growth [10]: 104% | growth [11]: 67.3% | growth [12]: 52.4% | growth [13]: -2.19% (active) | growth [14]: 44.5% | growth [15]: 47.1% | growth [16]: 45.1% | growth [17]: 68% | growth [18]: 51.5%

Cc1c(C(=O)O)nnn1-c1nccs1
growth [1]: 101% | growth [2]: 93% | growth [3]: 91.6% | growth [4]: 104% | growth [5]: 96.7% | growth [6]: 90.8% | growth [7]: 104% | growth [8]: 106% | growth [9]: 86.9% | growth [10]: 103% | growth [11]: 90.4% | growth [12]: 96.4% | growth [13]: 96.2% | growth [14]: 94% | growth [15]: 99.6% | growth [16]: 89.5% | growth [17]: 113% | growth [18]: 98.8%

COc1ccc(N(C)c2nc(Cl)nc3cnn(C)c23)cc1
growth [1]: 13.2% | growth [2]: 28.2% | growth [3]: 12.6% | growth [4]: 33% | growth [5]: 48.2% | growth [6]: 10.6% | growth [7]: 23.7% | growth [8]: 4.74% (active) | growth [9]: 37.8% | growth [10]: 2.72% (active) | growth [11]: 43.5% | growth [12]: -13.9% (active) | growth [13]: -22.8% (active) | growth [14]: 27.8% | growth [15]: 15.4% | growth [16]: -18.4% (active) | growth [17]: 17.6% | growth [18]: 6.55% (active)

O=C(NCOC(O)C(Cl)(Cl)Cl)NCOC(O)C(Cl)(Cl)Cl (stereo not given)
growth [1]: 109% | growth [2]: 105% | growth [3]: 104% | growth [4]: 89.7% | growth [5]: 108% | growth [6]: 90% | growth [7]: 99.1% | growth [8]: 116% | growth [9]: 108% | growth [10]: 103% | growth [11]: 89.5% | growth [12]: 101% | growth [13]: 107% | growth [14]: 108% | growth [15]: 89.6% | growth [16]: 99.9% | growth [17]: 118% | growth [18]: 109%

COc1ccc(/C(C)=N/NS(=O)(=O)c2ccc(C)cc2)cc1OC
growth [1]: 137% | growth [2]: 95.3% | growth [3]: 104% | growth [4]: 109% | growth [5]: 107% | growth [6]: 86.8% | growth [7]: 114% | growth [8]: 110% | growth [9]: 97.2% | growth [10]: 101% | growth [11]: 87.8% | growth [12]: 100% | growth [13]: 103% | growth [14]: 102% | growth [15]: 102% | growth [16]: 95.1% | growth [17]: 99.9% | growth [18]: 108%

Cc1ccc(C)c2c1C(=O)OC2=O
growth [1]: 10.4% | growth [2]: 109% | growth [3]: 106% | growth [4]: 90.6% | growth [5]: 109% | growth [6]: 95.2% | growth [7]: 92% | growth [8]: 115% | growth [9]: 114% | growth [10]: 98.1% | growth [11]: 96.1% | growth [12]: 104% | growth [13]: 114% | growth [14]: 107% | growth [15]: 93.5% | growth [16]: 96.4% | growth [17]: 118% | growth [18]: 109%

CCNCCNc1cc(-c2ccc(C#N)cc2)c(C#N)c2nc3ccccc3n12
growth [1]: -1.04% (active) | growth [2]: 51.6% | growth [3]: 38.7% | growth [4]: 75.6% | growth [5]: -34% (active) | growth [6]: 87.4% | growth [7]: 47.7% | growth [8]: -47.7% (active) | growth [9]: 25.2% | growth [10]: 60.9% | growth [11]: 37.5% | growth [12]: 40.4% | growth [13]: 13.9% | growth [14]: -30.2% (active) | growth [15]: 57.8% | growth [16]: -27.2% (active) | growth [17]: 41%

Reference: PubChem BioAssay (NCI)
